The assay concerns A673/TR/shEF. In words: cell viability (LOESS-normalised, relative to median of negative controls) (log2 ratio); higher = more viable cells (less compound effect), active = hit call of the paper (over 3 MAD below the median). The settings on record: treatment time: 72 h. Put shortly:
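A673/TR/shEF Ewing sarcoma cells (1,500 per well, 384-well plates) were grown with or without doxycycline to induce EWS-FLI1 shRNA knockdown, starting 24 h before compounds. Library compounds at two or more concentrations, with DMSO controls, were added for three days. Cell viability was read by CellTiter-Glo luminescence on an Envision reader, then LOESS-corrected per plate, divided by the median of negative controls and log2-transformed. Hits were wells at least three median absolute deviations from the median of all screened wells.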

[1] abbreviates: 0.103 µM, library screen: screen3, EWS-FLI1 expression: high (no doxycycline).
[2] abbreviates: 0.103 µM, library screen: screen3, EWS-FLI1 expression: low (doxycycline-induced shRNA knockdown).
[3] abbreviates: 0.308 µM, library screen: screen3, EWS-FLI1 expression: high (no doxycycline).
Where [4] appears, read: 0.308 µM, library screen: screen3, EWS-FLI1 expression: low (doxycycline-induced shRNA knockdown).
Where [5] appears, read: 0.926 µM, library screen: screen3, EWS-FLI1 expression: high (no doxycycline).
The mark [6] stands for this setting: 0.926 µM, library screen: screen3, EWS-FLI1 expression: low (doxycycline-induced shRNA knockdown).
The mark [7] stands for this setting: 2.8 µM, library screen: screen3, EWS-FLI1 expression: high (no doxycycline).
The mark [8] stands for this setting: 2.8 µM, library screen: screen3, EWS-FLI1 expression: low (doxycycline-induced shRNA knockdown).
The mark [9] stands for this setting: 8.3 µM, library screen: screen3, EWS-FLI1 expression: high (no doxycycline).
Where [10] appears, read: 8.3 µM, library screen: screen3, EWS-FLI1 expression: low (doxycycline-induced shRNA knockdown).
The mark [11] stands for this setting: 25 µM, library screen: screen3, EWS-FLI1 expression: high (no doxycycline).
[12] abbreviates: 25 µM, library screen: screen3, EWS-FLI1 expression: low (doxycycline-induced shRNA knockdown).
Setting [13] is: 0.25 µM, library screen: screen1, EWS-FLI1 expression: high (no doxycycline).
Setting [14] is: 0.25 µM, library screen: screen1, EWS-FLI1 expression: low (doxycycline-induced shRNA knockdown).
[15] abbreviates: 2.5 µM, library screen: screen1, EWS-FLI1 expression: high (no doxycycline).
Where [16] appears, read: 2.5 µM, library screen: screen1, EWS-FLI1 expression: low (doxycycline-induced shRNA knockdown).
Where [17] appears, read: 0.25 µM, library screen: screen2, EWS-FLI1 expression: high (no doxycycline).
Setting [18] is: 0.25 µM, library screen: screen2, EWS-FLI1 expression: low (doxycycline-induced shRNA knockdown).
The mark [19] stands for this setting: 2.5 µM, library screen: screen2, EWS-FLI1 expression: high (no doxycycline).
The mark [20] stands for this setting: 2.5 µM, library screen: screen2, EWS-FLI1 expression: low (doxycycline-induced shRNA knockdown).

Out of some 3,200 compounds screened, about 300 (9.4%) showed activity. Shown is part of a subset that was picked to be rich in actives.

With `CC1CC2C3CCC4=CC(=O)C=CC4(C)C3C(=O)CC2(C)[C@@]1(O)C(=O)CO` (some centres not stated), the “cell viability (log2)” value reads like this: under setting [1], 0.145 (inactive); under setting [2], -0.00246 (inactive); under setting [3], 0.132 (inactive); under setting [4], 0.12 (inactive); under setting [5], 0.101 (inactive); under setting [6], 0.0958 (inactive). Also, the “cell viability (log2)” value is 0.116 (inactive) under setting [7]; 0.077 (inactive) under setting [8]; 0.0168 (inactive) under setting [9]; 0.08 (inactive) under setting [10]; 0.0762 (inactive) under setting [11]; 0.0993 (inactive) under setting [12].
For the compound `COc1ccc(CN2CCN(Cc3ccccc3Br)CC2)cc1OC`, the “cell viability (log2)” value is, setting by setting: under setting [13], 0.0838 (inactive); under setting [14], 0.133 (inactive); under setting [15], 0.0605 (inactive); under setting [16], 0.115 (inactive).
Regarding `Cc1cc(O)c2c(c1)Cc1cccc(O)c1C2=O`, the “cell viability (log2)” value under setting [13] was 0.119 (inactive), the “cell viability (log2)” value under setting [14] was 0.00964 (inactive), the “cell viability (log2)” value under setting [15] is 0.16 (inactive) and the “cell viability (log2)” value under setting [16] was 0.111 (inactive).
With `O=C1CSC(=O)N1CCN1C(=O)SC(=Cc2ccc(O)cc2)C1=O`, the “cell viability (log2)” value was 0.0789 (inactive) under setting [13], 0.0957 (inactive) under setting [14], 0.0804 (inactive) under setting [15] and -0.00491 (inactive) under setting [16].
Turning to `O=C(Oc1cc(O)cc2c1CC(OC(=O)c1cc(O)c(O)c(O)c1)C(c1ccc(O)c(O)c1)O2)c1cc(O)c(O)c(O)c1` (configuration not stated), the “cell viability (log2)” value by setting is: under setting [13], 0.117 (inactive); under setting [14], -0.00743 (inactive); under setting [15], 0.128 (inactive); under setting [16], -0.0369 (inactive).
Regarding `CCCCCCCCCCCCCCCCCC(=O)NCC(COP(=O)([O-])OCC[N+](C)(C)C)OCC` (configuration not stated), the “cell viability (log2)” value by setting is: under setting [17], 0.252 (inactive); under setting [18], 0.0979 (inactive); under setting [19], 0.243 (inactive); under setting [20], 0.0461 (inactive).
As to `CC(CN1c2ccccc2Sc2cccnc21)N(C)C` (configuration not stated), the “cell viability (log2)” value runs as follows: under setting [13], 0.132 (inactive); under setting [14], 0.0453 (inactive); under setting [15], 0.0549 (inactive); under setting [16], 0.034 (inactive).
As to `C#Cc1cccc(Nc2ncnc3cc(OCCOC)c(OCCOC)cc23)c1`, the “cell viability (log2)” value reads like this: under setting [1], 0.107 (inactive); under setting [2], 0.0915 (inactive); under setting [3], 0.189 (inactive); under setting [4], 0.0523 (inactive); under setting [5], 0.0696 (inactive); under setting [6], 0.0933 (inactive). Further, the “cell viability (log2)” value is, setting by setting: under setting [7], 0.0439 (inactive); under setting [8], 0.0596 (inactive); under setting [9], 0.105 (inactive); under setting [10], 0.0233 (inactive); under setting [11], -0.0778 (inactive); under setting [12], -0.0451 (inactive).
Take `C#Cc1cccc(Nc2ncnc3cc(OC)c(OCCCCCCC(=O)NO)cc23)c1`: the “cell viability (log2)” value runs as follows: under setting [1], -0.0787 (inactive); under setting [2], -0.0134 (inactive); under setting [3], -0.0791 (inactive); under setting [4], -0.0194 (inactive); under setting [5], -0.53 (active); under setting [6], -0.197 (active). The “cell viability (log2)” value reads like this: under setting [7], -1.73 (active); under setting [8], -0.607 (active); under setting [9], -2.92 (active); under setting [10], -0.618 (active); under setting [11], -3.65 (active); under setting [12], -1.64 (active).
In the case of `COc1cc2ncnc(Nc3cccc(Cl)c3)c2cc1OC`, the “cell viability (log2)” value reads like this: (0.025 µM, library screen: screen1, EWS-FLI1 expression: high (no doxycycline)) 0.237 (inactive); (0.025 µM, library screen: screen1, EWS-FLI1 expression: low (doxycycline-induced shRNA knockdown)) 0.01 (inactive); under setting [13], 0.289; under setting [14], 0.0337 (inactive); under setting [17], 0.134 (inactive); under setting [18], 0.0168 (inactive). Besides, the “cell viability (log2)” value is -0.137 (active) under setting [15]; 0.122 (inactive) under setting [16]; 0.175 (inactive) under setting [19]; 0.00846 (inactive) under setting [20]; -0.119 (active) (25 µM, library screen: screen1, EWS-FLI1 expression: high (no doxycycline)); 0.297 (25 µM, library screen: screen1, EWS-FLI1 expression: low (doxycycline-induced shRNA knockdown)).
As to `COCC(=O)NC/C=C/c1ccc2ncnc(Nc3ccc(Oc4ccc(C)nc4)c(C)c3)c2c1`, the “cell viability (log2)” value is, setting by setting: under setting [1], 0.0492 (inactive); under setting [2], 0.0262 (inactive); under setting [3], -0.0204 (inactive); under setting [4], 0.0495 (inactive); under setting [5], -0.0118 (inactive); under setting [6], 0.013 (inactive). In addition, the “cell viability (log2)” value under setting [7] was -0.0655 (inactive); the “cell viability (log2)” value under setting [8] was -0.0248 (inactive); the “cell viability (log2)” value under setting [9] is -0.00849 (inactive); the “cell viability (log2)” value under setting [10] was 0.0384 (inactive); the “cell viability (log2)” value under setting [11] is -0.127 (inactive); the “cell viability (log2)” value under setting [12] is -0.105 (inactive).
As to `CN(C)c1cc2c(Nc3ccc4c(cnn4Cc4ccccc4)c3)ncnc2cn1`, the “cell viability (log2)” value is 0.124 (inactive) under setting [17], 0.0545 (inactive) under setting [18], 0.147 (inactive) under setting [19] and 0.0613 (inactive) under setting [20].
In the case of `COc1cc2ncnc(Nc3ccc(O)cc3)c2cc1OC`, the “cell viability (log2)” value under setting [17] was 0.241 (inactive), the “cell viability (log2)” value under setting [18] was 0.0114 (inactive), the “cell viability (log2)” value under setting [19] was 0.112 (inactive) and the “cell viability (log2)” value under setting [20] was 0.0956 (inactive).
Take `CC(C)CC1NC(=O)CNC1=O` (configuration not stated): the “cell viability (log2)” value is, setting by setting: under setting [13], 0.138 (inactive); under setting [14], 0.0779 (inactive); under setting [15], 0.0859 (inactive); under setting [16], 0.0262 (inactive).
For the compound `Oc1ccc2c(c1)O[C@H](c1ccc(O)c(O)c1)[C@@H](O)C2`, the “cell viability (log2)” value under setting [13] is 0.0741 (inactive), the “cell viability (log2)” value under setting [14] is -0.0244 (inactive), the “cell viability (log2)” value under setting [15] is 0.0985 (inactive) and the “cell viability (log2)” value under setting [16] was 0.085 (inactive).
`COc1cc(O)c2c(=O)cc(-c3ccc(OC)c(-c4c(O)cc(O)c5c(=O)cc(-c6ccc(O)cc6)oc45)c3)oc2c1`: the “cell viability (log2)” value is, setting by setting: under setting [13], 0.0329 (inactive); under setting [14], 0.0664 (inactive); under setting [15], 0.144 (inactive); under setting [16], -0.0351 (inactive).
Consider `CC(=O)OCC(=O)[C@@]1(O)CC[C@H]2[C@@H]3CC[C@@H]4C[C@H](OC(C)=O)CC[C@]4(C)[C@H]3C(=O)C[C@@]21C`, for which the “cell viability (log2)” value was 0.118 (inactive) under setting [13], 0.0343 (inactive) under setting [14], 0.0611 (inactive) under setting [15] and -0.0696 (inactive) under setting [16].
Turning to `NC(CCC(=O)NCS(=O)(=O)O)C(=O)O` (configuration not stated), the “cell viability (log2)” value reads like this: under setting [17], 0.192 (inactive); under setting [18], 0.0399 (inactive); under setting [19], 0.0879 (inactive); under setting [20], 0.0533 (inactive).

For the origin of these results see the supplement of paper PMC6089552.
